Each molecule was assayed on CDKL3. Settings: concentration: 1 μM, replicates: in singlicate; n = 1.
For Cl.Cl.NCC(C(=O)Nc1cc(Br)c(-c2ccnc3[nH]ccc23)s1)c1ccccc1 (stereo not drawn) [GSK1269851], the “%Inh” value was 0%.
With Cl.c1ccc(-c2ccc3c(Nc4ccc5[nH]ncc5c4)ccnc3c2)nc1 [GW440137] the “%Inh” value was 0%.
In the case of NCCCC(NC(=O)c1cc(Br)c(-c2ccnc3[nH]ccc23)s1)c1ccccc1.O=C(O)C(F)(F)F.O=C(O)C(F)(F)F (stereo not drawn) [GSK1287544], the “%Inh” value is reported as 0%.
With Cl.Cl.NCC(NCc1ccc(-c2ccnc3[nH]ccc23)s1)c1ccccc1 (stereo not drawn) [GSK1321565] the “%Inh” value was 0%.
In the case of Cc1ccc(S(=O)(=O)Nc2ccc(Nc3nccc(Nc4cccc5[nH]ncc45)n3)cc2)cc1 [GSK581271], the “%Inh” value is reported as 0%.
With O=C(Nc1cccc(Oc2ccc3nc(NC(=O)C4CC4)cn3n2)c1)c1ccccc1C(F)(F)F the “%Inh” value was 0%.
COc1cccc(NC(=O)NC2CCN(c3ccnc(Nc4cc(OC)c(OC)c(OC)c4)n3)C2)c1 (stereo not drawn) [GSK1379763] was tested, and the “%Inh” value was 0%.
In the case of Cl.Cl.NCC(NC(=O)c1cc(-c2ccccc2)c(-c2ccnc3[nH]ccc23)s1)c1ccccc1 (stereo not drawn) [GSK1321561], the “%Inh” value is reported as 58%.
In the case of Cc1cccc(NC(=O)Nc2ccc(Oc3ncnc4ccn(C)c34)cc2)c1, the “%Inh” value is reported as 0%.
With COc1cc(Nc2nccc(-c3c(-c4cccc(NC(=O)c5c(F)cccc5F)c4)nn4ncccc34)n2)cc(OC)c1OC [GSK327238] the “%Inh” value was 62%.
For COc1cc(Nc2nccc(N3CCC(NC(=O)Nc4cccc(C(C)=O)c4)C3)n2)cc(OC)c1OC (stereo not drawn) [GSK1379753], the “%Inh” value was 0%.
For Cc1ccc(C)c(NC(=O)NC2CCN(c3ccnc(Nc4ccc(F)cc4)n3)C2)c1 (stereo not drawn) [GSK1379720], the “%Inh” value was 0%.
COc1ccc(CNC(=O)NC2CCN(c3ccnc(Nc4ccc(F)cc4)n3)CC2)cc1 [GSK1379788] was tested, and the “%Inh” value was 0%.
For Nc1ncc(-c2cccnc2)c2scc(-c3ccc4c(c3)CCN4C(=O)Cc3ccccc3)c12 [GSK683281], the “%Inh” value was 0%.
For O=C(Nc1n[nH]c2cc(-c3ccoc3)ccc12)C1CC1 [SB-738481], the “%Inh” value was 10%.
O=c1[nH]cc(-c2ccc(N3CCOCC3)cc2)c2sc(-c3cn[nH]c3)cc12 [GSK2276055] was tested, and the “%Inh” value was 0%.
With Nc1n[nH]c2cnc(-c3ccccc3)cc12 [SB-642124] the “%Inh” value was 0%.
O=C(Nc1cccc(-c2nn3ccccc3c2-c2ccnc(Nc3cccc(C(F)(F)F)c3)n2)c1)c1c(F)cccc1F [GSK292658] was tested, and the “%Inh” value was 0%.
With CN(c1ccc(NC(=O)Nc2cc(C(F)(F)F)ccc2F)cc1)c1ccnc(Nc2ccc(S(N)(=O)=O)cc2)n1 [GW809893] the “%Inh” value was 99.4%.
CNC(=O)c1ccccc1Nc1nc(Nc2ccc(N3CCOCC3)cc2)ncc1Cl.Cl [GSK1576028] was tested, and the “%Inh” value was 0%.
COC(=O)Nc1nc2ccc(Oc3ccc(NC(=O)Nc4cc(C(F)(F)F)ccc4F)cc3)cc2n1C.Cl [GW692089] was tested, and the “%Inh” value was 0%.
With COc1cc2c(cc1OCCN1CCNCC1)ncc1c3ccc(C#N)cc3[nH]c21 the “%Inh” value was 10%.
O=C(NC1CCN(c2ccnc(Nc3ccc(F)cc3)n2)C1)c1cc2ccccc2s1 (stereo not drawn) [GSK1379716] was tested, and the “%Inh” value was 0%.
In the case of Oc1cc(Nc2ccnc3cc(I)ccc23)ccc1F [GW552771], the “%Inh” value is reported as 0%.
For CCn1c(-c2nonc2N)nc2c(C#CC(C)(C)O)ncc(OCCCCN)c21.O=C(O)C(F)(F)F.O=C(O)C(F)(F)F [GSK507274], the “%Inh” value was 0%.
In the case of CC(=O)Nc1nc2cnc(Nc3cc(NC(=O)c4cccc(C5(C#N)CC5)c4Cl)ccc3C)nc2s1, the “%Inh” value is reported as 24%.
In the case of O=C(Nc1ccccc1F)NC1CCN(c2ccnc(Nc3ccc(F)cc3)n2)CC1 [GSK1379800], the “%Inh” value is reported as 0%.
O=C(Nc1n[nH]c2nc(-c3ccc(O)cc3)ccc12)C1CC1 [SB-710363] was tested, and the “%Inh” value was 44%.
c1ccc(Oc2ccc(Nc3ccnc4cc(-c5ccc(CNCCN6CCOCC6)o5)ccc34)cc2)nc1 [GW567145] was tested, and the “%Inh” value was 0%.
For COc1cccc(C(=O)Nc2cccc(Oc3ccc4nc(NC(=O)C5CC5)cn4n3)c2)c1, the “%Inh” value was 7%.
For Cc1occc1-c1ncc(OC[C@@H](N)Cc2c[nH]c3ccccc23)cc1-c1ccc2[nH]nc(C)c2c1.O=C(O)C(F)(F)F [GSK682037], the “%Inh” value was 0%.
With COCCOCCOc1cc2ncc3c4ccc(C#N)cc4[nH]c3c2cc1OC the “%Inh” value was 0%.
In the case of Cn1cc(-c2ccc3c(c2)CCN3C(=O)Cc2cccc(Cl)c2)c2c(N)ncnc21 [GSK2606590], the “%Inh” value is reported as 0%.
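Note: KINOMEscan kinase panel screen.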
